Shown are actives, neighbours in structure and some others; about 4.2% of the full set was active somewhere.
uPA surface inh: blocks generation of uPA at the cell surface. 330,000 tested, 0.31% active. cell surface uPA generation assay, qHTS. Potency, µM (top dose mostly 38.3 µM), inactives show at the highest dose activity change, negative = inhibition, actives largely listed as inhibitors. AID 540303; active = well fitted inhibition curve with a large enough effect; inconclusive = small, poorly fitted or top-dose-only effect; inactive = no such curve, though single readings can be large or run the other way; tested in mouse RAW 264.7 cells; also: potency is read from the fitted curve at half-maximal effect; % is scaled to controls: 0 for no effect and ±100 for the full control effect; nearly all actives have a fitted effect of over 55% in size
TCR activator: activates T cell receptor signaling; primary human leukocytes, anti-CD3, IL-2 HTRF, 48 h; AID 504894; 330,000 tested, under 10 active; Potency, µM (top dose mostly 9.22 µM), for the others: top-dose activation of IL-2 secretion, hits mostly activators; also: % of control where 0% means no effect
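1) Mix primary human leukocytes, a-CD3 beads and compound. 2) Incubate 48 hr. 3) Add HTRF IL-2 reagents (a-IL-2-K, a-IL-2-d2).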
ClpP mod: qHTS Assay for Activators of ClpP | ATP-dependent Clp protease proteolytic subunit (Bacillus subtilis (strain 168)), P80244 | purified B. subtilis ClpP, FRET peptide cleavage, 20 min | Potency, µM (series often up to 57.5 µM), without a hit: at the top dose activity change, negative = active | 340,000 tested, 1.9% active; active = well fitted falling curve with a large enough effect; inconclusive = small, poorly fitted or top-dose-only effect; inactive = no such curve, though single readings can be large or run the other way; also: potency is read from the fitted curve at half-maximal effect; the source files actives as falling curves though it sought activators and does not explain the sign; nearly all actives have a fitted effect of over 65% in size
Target sequence (P80244 whole entry, looked up): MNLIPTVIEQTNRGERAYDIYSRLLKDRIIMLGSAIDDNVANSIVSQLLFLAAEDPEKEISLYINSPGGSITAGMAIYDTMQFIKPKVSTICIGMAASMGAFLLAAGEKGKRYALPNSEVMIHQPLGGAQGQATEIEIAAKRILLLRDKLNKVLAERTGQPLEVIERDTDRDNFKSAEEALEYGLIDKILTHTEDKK
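Buffer: 100 mM Tris/HCl pH8, 100 mM KCl, 0.05% low protease BSA, 2.5% glycerol, 0.01% Tween-20. ClpP 10 microg/mL final; 20 min RT; delta FRET normalized to ADEP and DMSO controls.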
Sfp PPTase inh: inhibitors of Bacillus subtilis Sfp phosphopantetheinyl transferase; Biochemical Sfp PPTase activity, qHTS; Potency, µM, inactives show largest response in the series, negative = inhibition, usual class: inhibitors; 310,000 tested, 3.5% active; AID 1490;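 also: the enzyme is Sfp with the accession as filed and its product quenches rhodamine fluorescence; potency is read from the fitted curve at half-maximal effect; 0% = enzyme reaction without inhibitor and -100% = no enzyme wells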
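With Hepes-Na pH 7.6 buffer containing 10 mM MgCl2, Sfp (15 nM) modified BHQ-2-YbbR (12.5 uM) using rhodamine-CoA (5 uM). Two reads 30 minutes apart at 525/598 nm yielded each well's rate.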
Active calls of the source: *; ? = inconclusive; nt = no result shown; [ ] = dose if it differs, or a comment. Unless noted, calls follow the shape of the dose curve; as a rule, active = well fitted curve in the direction sought with a large enough effect; inconclusive = small, poorly fitted or top-dose-only effect, or another doubt; inactive = no such curve, though single readings can be large; an effect the other way counts as inactive or inconclusive.

SMILES	uPA surface inh	TCR activator	ClpP mod	Sfp PPTase inh
c1ccc2nc3ccccc3cc2c1	nt	nt	5%	7%
COc1ccc(N=c2ssnc2Cl)cc1	-6%	0%[46.1 µM]	1%	8.9µM*
CCc1nc(SCc2ccc(Cl)cc2)n[nH]1	3%	8%	0%	7%
COc1ccc([C@@H]2CC(=O)c3c(O)cc(O[C@@H]4O[C@H](CO[C@@H]5O[C@@H](C)[C@H](O)[C@@H](O)[C@H]5O)[C@@H](O)[C@H](O)[C@H]4O)cc3O2)cc1	nt	nt	nt	6%
CC1=CC2=NC(=O)CC(C)(C(=O)N(CC(=O)NC(C)(C)C)C3CCCC3)N2C=C1 (configuration not stated)	3%	nt	32µM*	1%
N#Cc1c(N)sc(=S)c2c1CCCCC2	-3%	-1%	-2%	5µM*
Cc1cc(N=Cc2c(O)n(-c3cccc(C(F)(F)F)c3)c(=O)c3ccccc23)no1	-7%	6%[46.1 µM]	-1%	63µM*
CCCCCCCCCCCCC/C=C/[C@@H](O)[C@H](CO)N(C)C	nt	nt	nt	15%
CCOC(=O)C1=C(C)N(C)C(=O)NC1c1c(C)nn(-c2ccc(C)cc2)c1Cl (configuration not stated)	4%	6%	0%	-9%
O=C(NCC(=O)N(c1ccc(F)cc1)C(C(=O)NC1CCCCC1)c1ccncc1)c1ccco1 (configuration not stated)	2%	-2%	nt	10%
Cc1ccc(C)c(NC(=O)CCN2C(=O)c3ccccc3Sc3ncccc32)c1	nt	nt	-1%	nt
O=C(NC(=S)Nn1cnnc1)c1cccc(Br)c1	0%	-3%[46.1 µM]	1%	-68%
N#CC1=C(N)SC(N)=C(C#N)C1c1ccc([N+](=O)[O-])cc1	-2%	2%[46.1 µM]	2%	5µM*
COc1ccc(CCNC(=O)c2ccc(Cn3c(=O)c4ccccc4n(Cc4cccc(F)c4)c3=O)cc2)cc1OC	nt	nt	35µM*	nt
O=C(Cc1ccccc1)N/N=C/c1ccccn1	-4%	2%	-1%	nt
CC(C)C(=O)Nc1ccc(-c2nc3ccccc3c(=O)o2)cc1	-11%	7%	-1%	-2%
O=C(NCc1cnc2ccccn12)C1CCC(=O)N(Cc2ccccc2F)C1 (configuration not stated)	0%	-2%	32µM*	16%
C=C1CCC[C@]2(C)C[C@H]3OC(=O)[C@H](CNCCc4ccccc4OC)C3CC12 (some centres not stated)	nt	nt	nt	56µM*
Cc1c(C(=O)N2CCCCCC2)c(S(=O)(=O)N(Cc2ccccc2)C(C)(C)C)c(C)n1C	nt	nt	1%	nt
CC1(C)OC(=O)C(=Cc2ccc(-c3ccc(Cl)c(C(=O)O)c3)o2)C(=O)O1	4%	3%	nt	79µM*
CCCCCCCCc1nc(=S)[nH][nH]1	1%	4%[46.1 µM]	1%	20µM*
COc1ccc(Cn2c(N)c(S(=O)(=O)c3cccs3)c3nc4ccccc4nc32)cc1	-2%	-4%	8.9µM*	18%
CCc1ccc(-c2cc(C(=O)N3N=C(C(F)F)CC3(O)C(F)F)c3ccccc3n2)cc1 (configuration not stated)	nt	0%	22µM*	15%
O=C1c2cccc3cccc(c23)C(=O)N1CC1CCN(S(=O)(=O)c2ccc(F)cc2)CC1	-5%	4%[46.1 µM]	13µM*	11%
COc1ccc(NC2=NCC(Cc3ccc(Br)cc3)S2)cc1 (configuration not stated)	-11%	1%[46.1 µM]	nt	-1%
SMILES	uPA surface inh	TCR activator	ClpP mod	Sfp PPTase inh
Cc1ccc(NC(=O)Cn2nnc(-c3nc(-c4ccncc4)no3)c2N)cc1	nt	nt	4%	nt
O=C(c1ccco1)N1CCN(c2nc(C3CC3)nc3sc4c(c23)CCCC4)CC1	-26%	-9%	-27%	79µM*
Cc1ccc(-c2cc(-c3ccccc3)c(C#N)c(N)n2)o1	-8%	-9%	4%	7.9µM*
Oc1ccc(NCc2ccccc2OCc2ccc(Cl)cc2)cc1	nt	nt	1%	nt
CCn1c(=O)c(C(=O)Nc2ccccc2C)c(O)c2ccccc21	nt	0%[46.1 µM]	-21%	10%
COc1coc(C(O)C[N+](=O)[O-])cc1=O (configuration not stated)	1%	-2%[46.1 µM]	nt	32µM*
O=C(COC(=O)Cc1ccsc1)Nc1ccc(Cl)cc1F	-1%	5%[46.1 µM]	2%	nt
Cc1noc(C)c1C(=O)Nc1cccc(S(=O)(=O)N2CCOCC2)c1	-10%	-3%	-1%	nt
CCOC(=O)NNc1ccc2nonc2c1[N+](=O)[O-]	-11%	4%	nt	20µM*
COc1ccc(C(=O)Nc2cc(C(=O)c3ccccc3)c(C)oc2=O)cc1	-13%	4%	-6%	10µM*
COc1ccccc1CCn1cnc2c3cc(C)ccc3n(C)c2c1=O	3%	1%	35µM*	-17%
O=[N+]([O-])c1cccc(-c2ccc(C(=S)N3CCN(c4ccccc4)CC3)o2)c1	1%	4%	nt	13µM*
CC(C)(CO)NC(=S)NCc1ccco1	-4%	-2%	nt	16µM*
CCN(CC)c1ccc(-c2sc(Nc3ccccc3)n[n+]2-c2ccc(F)cc2)cc1	5%	5%	-17%	56µM*
CCCCNC(=O)C(CC)Sc1nc2sc(C(=O)OC)c(C)c2c(=O)n1N (configuration not stated)	nt	7%	-10%	50µM*
O=C(COc1ccc(Br)cc1)Nc1ccc(-c2nnc(-c3ccco3)o2)cc1	1%	2%	10µM*	-3%
COc1cccc(N2CCN(C(=O)c3ccc(=O)oc3)CC2C)c1 (configuration not stated)	5%	1%	28µM*	35µM*
CN(C)CCN(Cc1ccc(Cl)cc1)c1ccccn1	-17%	0%	-7%	?
Cc1ccc(-c2csc3ncnc(Sc4nnnn4-c4ccccc4)c23)cc1	nt	nt	-15%	nt
C/C=C/C=C\C(=O)Nc1cccc(C2=NOC3(C2)C[C@@H](C(N)=O)N(C(=O)c2cc([N+](=O)[O-])cc([N+](=O)[O-])c2)C3)c1 (some centres not stated)	-18%	3%	1%	50µM*
S=c1[nH]nc(COc2ccccc2)n1/N=C/c1ccncc1	-6%	3%	-3%	11%
O=c1oc2ccc3ccccc3c2cc1-c1nnc(Nc2ccc(Cl)cc2Cl)s1	nt	nt	-2%	nt
Cc1ccc2c(c1)N(C(=O)CCC(=O)NCc1cccnc1)CC(C)O2 (configuration not stated)	-11%	-3%	3%	17%
OC1(C#CCN2CCCC2)CCCCC1	-3%	-2%	-3%	2%
O=C1CC(c2cc3c(cc2Br)OCO3)C2=C(CCCC2=O)N1 (configuration not stated)	0%	5%	25µM*	15%
SMILES	uPA surface inh	TCR activator	ClpP mod	Sfp PPTase inh
CCc1ccc(Nc2n[n+](-c3ccccc3)c(-c3c(Cl)cccc3Cl)s2)cc1	13µM*	-1%	-2%	71µM*
COc1ccc(S(=O)(=O)N2CCCCC2)cc1NC(=O)c1ccc(Cl)nc1	3%	5%	3%	nt
Cc1nn(C)c(C(=O)NNC(=S)NCC(C)C)c1Cl	4%	-3%[46.1 µM]	8.9µM*	33%
COc1ccccc1NC(=O)CSc1nc2sc(C)c(C)c2c(=O)n1C	6%	2%	nt	?
O=C(C[n+]1ccc(-c2cc(C(=O)Nc3cccc(C(F)(F)F)c3)c3ccccc3n2)cc1)c1cccc([N+](=O)[O-])c1	0%	-13%	nt	50µM*
Cc1ccc(Cn2c(N)c(S(=O)(=O)c3cccs3)c3nc4ccccc4nc32)cc1	3%	-11%	3.2µM*	12%
CC(C)(C)C(=O)Nc1sc2c(c1C#N)CCN(Cc1ccccc1)C2	-5%	8%	-20%	4%
O=C(COc1ccccc1)NCC(c1ccco1)N1CCN(c2ccccc2F)CC1 (configuration not stated)	?	3%	1.8µM*	nt
N#Cc1c(-c2cccc(Cl)c2)[nH]c(=S)[nH]c1=O	3%	1%	nt	?
CCc1cccc(NC(=O)CN2Cc3ccccc3C2=O)c1	nt	nt	1%	nt

Compound activity from PubChem BioAssay.
